CYP2C9 activ: human CYP2C9 activators, primary screen, biochemical, luminescence. Cytochrome P450 2C9 (Homo sapiens), P11712. recombinant CYP2C9, luciferin-H conversion; hits give high values; factor 1 = untreated enzyme, 0 = blocked. activation factor at 5 µM. actives 1.4% (n = 96,000);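 active = activation factor of 2 or more for CYP2C9 at a 5 µM dose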;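 also: 0 = sulfaphenazole-blocked wells and 1 = vehicle-only wells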
Target sequence (P11712 whole entry, looked up): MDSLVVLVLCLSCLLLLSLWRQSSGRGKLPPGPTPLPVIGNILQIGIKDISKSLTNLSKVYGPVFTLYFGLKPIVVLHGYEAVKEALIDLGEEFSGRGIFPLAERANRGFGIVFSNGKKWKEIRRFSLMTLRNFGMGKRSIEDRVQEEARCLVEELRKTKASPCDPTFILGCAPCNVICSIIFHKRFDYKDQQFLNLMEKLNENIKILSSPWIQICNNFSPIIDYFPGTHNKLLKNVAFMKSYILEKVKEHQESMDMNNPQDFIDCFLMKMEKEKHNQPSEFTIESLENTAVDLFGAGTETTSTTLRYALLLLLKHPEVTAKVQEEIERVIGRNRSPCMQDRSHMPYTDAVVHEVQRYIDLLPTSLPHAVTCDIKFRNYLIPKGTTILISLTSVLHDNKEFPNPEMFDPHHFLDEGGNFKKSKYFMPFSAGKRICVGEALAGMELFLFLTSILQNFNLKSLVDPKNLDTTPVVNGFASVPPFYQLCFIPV
CYP2C9 inhib: blockers of cytochrome P450 2C9 activity – biochemical, luminescence, ADME assay, primary screen; P11712; CYP2C9 Supersomes, luciferin-H conversion; inhibition, % at 5 µM; actives 20% (n = 96,000); AID 777, 2007;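 active = blocking of liver enzyme CYP2C9 beyond about 50% at 5 µM, limit read from the data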
CYP2C19 act: human CYP2C19 activators, primary screen, biochemical, luminescence; Cytochrome P450 2C19 (Homo sapiens), P33261; recombinant CYP2C19, luciferin-H EGE luminescence; hits give high values; 0 = fully inhibited enzyme, 1 = untreated enzyme; activation factor at 5 µM; 96,000 tested, under 10 active; AID 1025, 2008;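 active = activation factor of at least 2 at 5 µM in the primary screen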;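 also: 0 = wells with 2.5 mM tranylcypromine and 1 = vehicle-only wells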
Mac1 fbg enh: enhancers of CD11b/CD18 adhesion to fibrinogen, primary screen, K562 cells, luminescence; ATPlite luminescence; AID 1499, 2009; activation, % at 10 µM; actives 0.07% (n = 93,000); Integrin beta-2 (Homo sapiens) + Integrin alpha-M (Homo sapiens), P05107+P11215;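 active = 10 µM primary screen giving 50% or more activity, confirmed by 40% or more on retest at that dose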
Mac1 fbg inh: inhibitors of CD11b/CD18 adhesion to fibrinogen, primary screen, K562 cells, luminescence | ATPlite luminescence; Mn2+ added to activate the integrin | inhibition, % at 10 µM | actives 0.54% (n = 93,000);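 active = primary inhibition of 50% or more at 10 µM, then 40% or more on retest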
CYP2C19 inh: blockers of cytochrome P450 2C19 activity – biochemical, luminescence, ADME assay, primary screen; inhibition, % at 5 µM; CYP2C19 Supersomes, luciferin-H EGE luminescence, 30 min; P33261; AID 778, 2007; actives 21% (n = 96,000);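 active = CYP2C19 inhibition above a set limit at 5 µM in the primary screen, cut at about 50% in these data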;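 also: plate controls were negative control wells for no effect and 2.5 mM tranylcypromine positive control for full effect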
An asterisk follows results filed as active. In the library only some 28% were active in any assay of this set; here they are far more common.

For CN1C(=O)OC(C)(CCc2ccccc2)C1(C)O (centres undefined) the results were CYP2C9 activ 1, CYP2C9 inhib -1, CYP2C19 act 0.7 and CYP2C19 inh 25.
Screening CCOC(=O)C1=C(CSc2nc3ccccc3s2)NC(=O)NC1c1ccc(OC)cc1 (centres undefined) returned CYP2C9 activ 0.5, CYP2C9 inhib 46, CYP2C19 act 0.4 and CYP2C19 inh 60*.
`CC1=NN(C(=O)c2csc(C(C)C)c2)C(O)(C(F)(F)F)C1` (centres undefined) gave Mac1 fbg enh 4 and Mac1 fbg inh -6.
Screening O=C(Cc1ccc(-c2ccccc2)cc1)N1CCOCC1 returned CYP2C9 activ 0.3, CYP2C9 inhib 65*, CYP2C19 act 0.3, Mac1 fbg enh -4, Mac1 fbg inh 8 and CYP2C19 inh 74*.
`Clc1ccc(-c2nc3cnccn3c2NC2CCCC2)cc1` gave CYP2C9 activ 0.1, CYP2C9 inhib 89*, CYP2C19 act 0.2, Mac1 fbg enh 5, Mac1 fbg inh -6 and CYP2C19 inh 76*.
CC(Sc1nnnn1C)C(=O)Nc1ccc(Oc2ccccc2)cc1 (centres undefined) was read as CYP2C9 activ 0.5, CYP2C9 inhib 46, CYP2C19 act 0.4 and CYP2C19 inh 63*.
`Cc1cc(NCCCn2ccnc2)n2nc(C)c(-c3ccc(Cl)cc3)c2n1` gave CYP2C9 activ 0.1, CYP2C9 inhib 89*, CYP2C19 act 0.1, Mac1 fbg enh -3, Mac1 fbg inh 10 and CYP2C19 inh 90*.
For CC(C)CCn1c(Cl)nc2c1c(=O)n(C)c(=O)n2C the results were CYP2C9 activ 1, CYP2C9 inhib 2, CYP2C19 act 0.5 and CYP2C19 inh 55*.
Screening COc1ccc(N2C(=O)CC(n3c(CCCCO)nc4ccccc43)C2=O)cc1 (centres undefined) returned CYP2C9 activ 1, CYP2C9 inhib -2, CYP2C19 act 1, Mac1 fbg enh -2, Mac1 fbg inh -3 and CYP2C19 inh -2.
Cc1ccc(C(C(=O)NCCc2ccccc2)N(C(=O)c2csnn2)C2CC2)o1 (centres undefined) was read as CYP2C9 activ 0.8, CYP2C9 inhib 23, CYP2C19 act 0.6, Mac1 fbg enh -1, Mac1 fbg inh -6 and CYP2C19 inh 40.
COC(=O)c1nn(-c2ccccc2)c(Sc2ccc(Cl)cc2)c1/C=N/O was read as CYP2C9 activ 0.5, CYP2C9 inhib 55*, CYP2C19 act 0.6, Mac1 fbg enh 2, Mac1 fbg inh 5 and CYP2C19 inh 37.
Screening Cc1nn2c(c1-c1ccc(Cl)cc1)N=C(c1ccco1)CC2c1ccccc1 (centres undefined) returned CYP2C9 activ 0.3, CYP2C9 inhib 73*, CYP2C19 act 0.8 and CYP2C19 inh 25.
For CONC(=O)Nc1ccccc1[N+](=O)[O-] the results were Mac1 fbg enh 4 and Mac1 fbg inh -3.
Cc1nnc(SCc2ccc(Cl)cc2)n1CC1CCCO1 (centres undefined) was read as CYP2C9 activ 1, CYP2C9 inhib -2, CYP2C19 act 0.6 and CYP2C19 inh 36.
For Cc1ccc(S(=O)(=O)N(CC(=O)N2CCCCCC2)c2ccccc2)cc1 the results were CYP2C9 activ 0.7, CYP2C9 inhib 32, CYP2C19 act 0.9, Mac1 fbg enh -1, Mac1 fbg inh -6 and CYP2C19 inh 12.
Screening CC(C)C(O)P(=O)(OCc1ccccc1)c1ccc(N(C)C)cc1 (centres undefined) returned CYP2C9 activ 0.9, CYP2C9 inhib 5, CYP2C19 act 0.5, Mac1 fbg enh -6, Mac1 fbg inh 2 and CYP2C19 inh 54*.
COc1cccc(C2C3=C(N=c4s/c(=C\c5cccc(O)c5)c(=O)n42)c2ccccc2CC3)c1OC (centres undefined) was read as Mac1 fbg enh 39 and Mac1 fbg inh 19.
`Cc1ccc(C(=O)O/N=C/c2c(C(F)(F)F)nn(C)c2Sc2ccc(Cl)cc2)cc1` gave CYP2C9 activ 0.2, CYP2C9 inhib 80*, CYP2C19 act 0.8, Mac1 fbg enh 4, Mac1 fbg inh 0 and CYP2C19 inh 23.
`CC12CC(NC(=O)N1c1ccc(C(=O)N3CCN(c4ccccn4)CC3)cc1)c1ccccc1O2` (centres undefined) gave CYP2C9 activ 0.9, CYP2C9 inhib 6, CYP2C19 act 0.9, Mac1 fbg enh -1, Mac1 fbg inh -7 and CYP2C19 inh 8.
Cc1cc(C(F)F)n2ncc(C(=O)N3CCc4ccccc4C3)c2n1 was read as CYP2C9 activ 1.9, CYP2C9 inhib -91, CYP2C19 act 0.2, Mac1 fbg enh 2, Mac1 fbg inh 0 and CYP2C19 inh 84*.
For CCOC(=O)c1ccc(N2C(=O)CC(NC3CCN(C(=O)c4ccc(F)cc4)CC3)C2=O)cc1 (centres undefined) the results were CYP2C9 activ 1, CYP2C9 inhib -3, CYP2C19 act 1, Mac1 fbg enh -1, Mac1 fbg inh -21 and CYP2C19 inh 1.
Nc1nonc1-n1nnc(C(=O)O)c1-c1cccs1 was read as CYP2C9 activ 0.2, CYP2C9 inhib 84*, CYP2C19 act 0.9, Mac1 fbg enh -1, Mac1 fbg inh -6 and CYP2C19 inh 10.
CCOC(=O)c1cccc(NC(=O)CCS(=O)(=O)c2cccc3nsnc23)c1 was read as CYP2C9 activ 0.3, CYP2C9 inhib 72*, CYP2C19 act 0.2, Mac1 fbg enh 2, Mac1 fbg inh 11 and CYP2C19 inh 77*.
CSc1nnc2n(Cc3ccccc3)c(=O)c3c4c(sc3n12)COC(C(C)C)C4 (centres undefined) was read as CYP2C9 activ 0.8, CYP2C9 inhib 15, CYP2C19 act 1.1, Mac1 fbg enh 0, Mac1 fbg inh -8 and CYP2C19 inh -13.
Screening O=C(CN1C(=O)NC2(CCc3ccccc32)C1=O)Nc1cc(C(F)(F)F)ccc1N1CCOCC1 (centres undefined) returned CYP2C9 activ 0.1, CYP2C9 inhib 89*, CYP2C19 act 0.7, Mac1 fbg enh -2, Mac1 fbg inh -4 and CYP2C19 inh 35.
Screening CC(=O)NCC(=O)OCC(=O)c1ccc2ccccc2c1 returned CYP2C9 activ 1, CYP2C9 inhib 3, CYP2C19 act 1, Mac1 fbg enh -4, Mac1 fbg inh 0 and CYP2C19 inh -2.
For COc1ccc(CN(C(=O)CSc2nnc(-c3ccccc3F)o2)c2ccc(F)cc2)cc1 the results were CYP2C9 activ 0.2, CYP2C9 inhib 76*, CYP2C19 act 0.4, Mac1 fbg enh 5, Mac1 fbg inh 30 and CYP2C19 inh 62*.
